The text below walks through data of PubChem BioAssay AID1345085 (National Center for Advancing Translational Sciences (NCATS), 2018).

Results filed as inconclusive are left out. Values without a mark were called inactive. Calls of active or inactive are those of the source. Calls come from the whole dose curve; as a rule, active = well fitted cell-killing curve with a large enough effect; inconclusive = small, poorly fitted or top-dose-only effect, or effect the other way; inactive = no such curve, though single readings can be large or run the other way.
% is set by controls: 0 for no effect and ±100 for the full control effect; potency is the fitted concentration of half-maximal effect.

This assay deals with Hek293T. The experiment in a line: Confirmatory qHTS for gynecologic anti-cancer compounds from libraries of approved drugs and bioactive compounds. Note: nearly all actives have a fitted effect of over 55% in size. The following applies: gynecologic cancer cell panel viability, ATPlite luminescence, 48 h; series mostly up to 57.6 µM. Put shortly: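 IC50 values derive from an ATPlite ATP-content luminescence assay following 48 h treatment at 37 C. Each compound ran as an 11-concentration, threefold series (57.5 uM to 0.977 nM); HEK 293T served as control line for selectivity index.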
On to `CC(Oc1cc(-n2cnc3ccc(CN4CCN(C)CC4)cc32)sc1C(N)=O)c1ccccc1C(F)(F)F` (centres undefined), for which the Potency is 24.3 µM (active).
With `CS(=O)(=O)c1ccc(-c2cnc(N)c(C(=O)Nc3ccccc3)n2)cc1`, the Potency entry was “inactive”.
For `C[C@@]1(C(=O)Nc2ccc(F)nc2)CCCN1c1nc(Nc2cc(C3CC3)[nH]n2)c2cccn2n1`, the Potency result is “inactive”.
With `COc1cc2c(NC3CCN(C(C)C)CC3)nc(C3CCCCC3)nc2cc1OCCCN1CCCC1`, the Potency is 9.68 µM (active).
Take `CC(=O)O[C@H]1C(=O)[C@@]2(C)[C@H]([C@H](OC(=O)c3ccccc3)[C@]3(O)C[C@H](OC(=O)[C@H](O)[C@@H](NC(=O)c4ccccc4)c4ccccc4)C(C)=C1C3(C)C)[C@]1(OC(C)=O)CO[C@@H]1C[C@@H]2O`: the activity change, negative = viability loss is 4.91% [at 10.7 µM].
`CN1CCCC(n2nc(Cc3ccc(Cl)cc3)c3ccccc3c2=O)CC1` (centres undefined): the Potency is 17.2 µM (active).
As to `CCCCc1oc2ccccc2c1C(=O)c1cc(I)c(OCCN(CC)CC)c(I)c1`, the Potency is 79.4 µM (active).
As to `CN(C)C(CCOc1cccc2ccccc12)c1ccccc1` (centres undefined), the Potency entry is “inactive”.
As to `CN1CCN(Cc2ccc(NC(=O)Nc3ccc(Oc4cc(NC(=O)C5CC5)ncn4)cc3)cc2C(F)(F)F)CC1`, the Potency is 7.69 µM (active).
On the same count and under the same terms, the result for `CC(C)CC(=O)Nc1n[nH]c2c1CN(C(=O)C1CCN(C)CC1)C2(C)C` reads 1.37 µM (active); that for `COc1cccc2c1C(=O)c1c(O)c3c(c(O)c1C2=O)C[C@@](O)(C(=O)CO)C[C@@H]3O[C@H]1C[C@H](N)[C@H](O)[C@H](C)O1`, 3.85 µM (active); that for `Cc1cc(Nc2nc(N[C@@H](C)c3ncc(F)cn3)ncc2Cl)n[nH]1`, “inactive”.
`CN(NC(=O)CC(=O)NN(C)C(=S)c1ccccc1)C(=S)c1ccccc1`: the Potency was 0.0611 µM (active).
Turning to `FC(F)(F)c1ccc(/C=C/c2nc(COc3ccc(CCCCn4ccnn4)cc3)co2)cc1`, the Potency was 0.0193 µM (active).
As to `Cc1ccc(C(=O)Nc2ccc(CN3CCN(C)CC3)c(C(F)(F)F)c2)cc1C#Cc1cnc2cccnn12`, the Potency was 17.2 µM (active).
As to `CC(C)(C(=O)NCC(F)(F)C(F)(F)F)C(=O)NC1C(=O)Nc2ccccc2-c2ccccc21` (centres undefined), the Potency entry was “inactive”.
`COc1ccc2c(c1OC)C(=O)O[C@@H]2[C@H]1c2c(cc3c(c2OC)OCO3)CCN1C`: the Potency result was “inactive”.
Still for that read-out and setting: the result for `NCCOc1cc(C(=O)Nc2cc(OCCN)c3ccccc3n2)nc(C(=O)Nc2cc(OCCN)c3ccccc3n2)c1` reads “inactive”; that for `CCC1C(=O)N(C)c2cnc(Nc3ccc(C(=O)NC4CCC(N5CCN(CC6CC6)CC5)CC4)cc3OC)nc2N1C(C)C` (centres undefined), 0.0611 µM (active).
As to `COc1ccc2c(c1)c(CC(=O)O)c(C)n2C(=O)c1ccc(Cl)cc1`, the Potency entry was “inactive”.
Regarding `COc1cc(Nc2ncc(F)c(Nc3ccc4c(n3)N(COP(=O)(O)O)C(=O)C(C)(C)O4)n2)cc(OC)c1OC`, the Potency result is “inactive”.
`Cc1ccc(C(=O)Nc2ccc(CN3CCN(C)CC3)c(C(F)(F)F)c2)cc1C#Cc1cnc2[nH]ncc2c1`: the Potency was 21.7 µM (active).
Still for that read-out and setting: the result for `CN(c1nccc(=O)[nH]1)C1CCN(c2nc3ccccc3n2Cc2ccc(F)cc2)CC1` reads “inactive”; that for `Cc1c(C)n(Cc2ccc(-c3ccccc3C(=O)O)cc2)c2ccc(C(=O)N[C@@H](C)c3ccc([N+](=O)[O-])cc3)cc12`, “inactive”; that for `CC(C)c1nn(-c2c(Cl)cccc2Cl)c2nc(Cc3ccc(OCCO)cc3)[nH]c(=O)c12`, 0.0306 µM (active).
For the compound `O=C(O)c1ccc(Nc2ncc3c(n2)-c2ccc(Cl)cc2C(c2c(F)cccc2F)=NC3)cc1`, the Potency result was “inactive”.
As for `Cc1ccc(C(N)=O)cc1Nc1nccc(-c2cn(C(C)C)c3cnccc23)n1`, the Potency was 13.7 µM (active).
Regarding `CC(C)C[C@H](NC(=O)[C@H](CCc1ccccc1)NC(=O)CN1CCOCC1)C(=O)N[C@@H](Cc1ccccc1)C(=O)N[C@@H](CC(C)C)C(=O)[C@@]1(C)CO1`, the Potency is 3.43 µM (active).
Consider `COCCOc1nc(-c2ccc(Cl)c(Cl)c2)n(-c2ccc(NC(=O)CCl)cc2)n1`, for which the Potency was 12.2 µM (active).
On to `COc1cc(N2CCC(N3CCN(C)CC3)CC2)ccc1Nc1ncnc(Nc2ccccc2S(=O)(=O)C(C)C)n1`, for which the Potency is 21.7 µM (active).
With `NC(=O)c1cnc(-c2ccc(C3(N)CCC3)cc2)c(-c2ccccc2)c1`, the Potency was 21.7 µM (active).
`O=C1c2c(O)ccc(O)c2C(=O)c2c(NCCNCCO)ccc(NCCNCCO)c21`: the Potency was 0.863 µM (active).
`C[C@@H](Oc1cc(-c2cnn(C3CCNCC3)c2)cnc1N)c1c(Cl)ccc(F)c1Cl`: the Potency is 21.7 µM (active).
With `Cc1[nH]c2ccccc2c1CCNCc1ccc(/C=C/C(=O)NO)cc1`, the Potency is 0.193 µM (active).
